Measured values published in PubChem BioAssay (NCATS).
Inconclusive results are not listed. A number with no mark means an inactive call. The source made the active and inactive calls. The call rests on the fitted dose curve; tested in HEK293 reporter line.

experiment: qHTS for Inhibitors of the Functional Ribonucleoprotein Complex (vRNP) of Lassa (LASV) Arenavirus: LASV Primary Screen - GLuc reporter signal (AID 1347082); conditions: LASV minigenome vRNP, Gaussia luciferase reporter; series mostly up to 57.5 µM; activity change, negative = inhibition: at the top concentration; further: nearly all actives have a fitted effect of over 60% in size
On the % scale 0 is the no-effect control and ±100 the full control effect.

Row | SMILES | Potency | activity change, negative = inhibition [%]
1 | O=C(NCCO[N+](=O)[O-])c1cccnc1 | inactive | –
2 | NS(=O)(=O)c1cc(C(=O)O)cc(N2CCCC2)c1Oc1ccccc1 | – | -5.54
3 | C=CC[C@@H]1C=C(C)C[C@H](C)C[C@H](OC)[C@H]2O[C@@](O)(C(=O)C(=O)N3CCCC[C@H]3C(=O)O[C@H](C(C)=C[C@@H]3CC[C@H](O)[C@H](OC)C3)[C@@H](C)[C@@H](O)CC1=O)[C@@H](C)C[C@@H]2OC | – | -18.4
4 | Cn1c(=O)c2[nH]cnc2n(C)c1=O | inactive | –
5 | CCCCC(CC)CN1CN(CC(CC)CCCC)CC(C)(N)C1 (stereo not drawn) | – | 1.58
6 | O=C1OC(CN2CCOCC2)CN1/N=C/c1ccc([N+](=O)[O-])o1 (stereo not drawn) | – | -1.78
7 | O=C(O)Cc1cn(-c2ccccc2)nc1-c1ccc(Cl)cc1 | – | 4.79
8 | CCN1CCCC1CNC(=O)c1cc(S(=O)(=O)CC)c(N)cc1OC (stereo not drawn) | inactive | –
9 | Cc1c(NC(C)C)c(=O)n(-c2ccccc2)n1C | – | 4.82
10 | CCOC(=O)NNc1ccc(N(CC)CC(C)O)nn1 (stereo not drawn) | – | 12
11 | CC[N+](C)(CC)CCOC(=O)C1c2ccccc2Oc2ccccc21 | – | 7.18
12 | COc1cc(C(=O)N2CCOCC2)cc(OC)c1OC | – | -5.73
13 | CCCCCCOc1ccccc1C(N)=O | – | -9.66
14 | C[N+]1(C)CCCC(OC(=O)C(O)(c2ccccc2)c2ccccc2)C1 (stereo not drawn) | – | -8.57
15 | Nc1nc2ccc(OC(F)(F)F)cc2s1 | – | -32.9
16 | CC1(C)Oc2ccc(C#N)cc2[C@@H](N2CCCC2=O)[C@@H]1O | – | 2.64
17 | O=C(CN1CCNCC1)NC1CCCCC1 | – | 8.3
18 | Nc1nc(Cl)nc2c1ncn2[C@H]1C[C@H](O)[C@@H](CO)O1 | – | 3.71
19 | CC(C)[N+](C)(C)CC(O)COc1cccc2ccccc12 (stereo not drawn) | – | 0.329

Row | SMILES | Potency | activity change, negative = inhibition [%]
20 | O=C1CC(c2ccc(Cl)cc2)CC(=O)N1 | – | 0.0964
21 | O=C(O)CCCCC(=O)O | – | -9.28
22 | CCOC(=O)c1ccc(O)cc1 | inactive | –
23 | CC(COc1ccccc1)NN (stereo not drawn) | – | -9.27
24 | CCCCCCCCCCCCCCCCCC(=O)OCC(O)CO (stereo not drawn) | – | -0.853
25 | CC(=O)Oc1ccc(C)cc1 | inactive | –
26 | S=P(N1CC1)(N1CC1)N1CC1 | inactive | –
27 | CC[C@H]1OC(=O)[C@H](C)[C@@H](O[C@H]2C[C@@](C)(OC)[C@@H](O)[C@H](C)O2)[C@H](C)[C@@H](O[C@@H]2O[C@H](C)C[C@H](N(C)C)[C@@H]2O)[C@](C)(O)C[C@@H](C)CN(C)[C@H](C)[C@@H](O)[C@]1(C)O | – | 9.28
28 | CC(=O)Nc1ccc(/C=N/NC(N)=S)cc1 | – | 2.88
29 | CCCc1c2oc(C(=O)O)cc(=O)c2cc2c(=O)cc(C(=O)O)n(CC)c12 | – | 2.37
30 | O=C(O)[C@H](O)c1ccccc1 | – | -10.5
31 | CCOC(=O)c1cnc2c(cnn2CC)c1NN=C(C)C | inactive | –
32 | CC[C@H](C)[C@H](N)C(=O)O | – | -17
33 | O=C1c2ccccc2C(=O)c2c1ccc(O)c2O | – | 2.25
34 | C/C(=N\O)[C@@H](C)NCC(C)(C)CN[C@H](C)/C(C)=N/O | – | -1.94
35 | C[C@@H]1O[C@@H](OC[C@H]2O[C@@H](Oc3c(-c4ccc(O)c(O)c4)oc4cc(O)cc(O)c4c3=O)[C@H](O)[C@@H](O)[C@@H]2O)[C@H](O)[C@H](O)[C@H]1O | – | -1.34
36 | N#C[C@H]1C[C@H]2C[C@@H]2N1C(=O)[C@@H](N)C12CC3CC(CC(O)(C3)C1)C2 | – | -5.84
37 | CC(=O)O[C@@H]1C(=O)O[C@@H]2[C@H]1OC(=O)[C@@H]2OC(C)=O | – | -2.82
38 | CCOC(=O)C1=C[C@@H](OC(CC)CC)[C@H](NC(C)=O)[C@@H](N)C1 | – | 12.8
